One may read the AC50 as the concentration giving half of the maximal activity seen.

Results on nine molecules are retold here after PubChem BioAssay (EPA / NIEHS).

Read-out in assay [1]: E-selectin (Homo sapiens) (UniProt P16581)
Description: BSK_SAg_Eselectin: BioMAP Diversity Plus: SAg Assay for Eselectin Biomarker Activity (AID 2283091). As to conditions: primary human HUVEC with PBMC; actives raise or lower the signal. The method, boiled down: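 E-selectin ELISA readout at 24 h post-dosing in human umbilical vein endothelial cell/PBMC co-culture; gain or loss of signal fitted relative to DMSO baseline.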

Read-out in assay [2]: Monokine induced gamma interferon (MIG), CXCL9 (gene 4283)
Description: BSK_SAg_MIG: BioMAP Diversity Plus: SAg Assay for Monokine induced gamma interferon (MIG) Biomarker Activity (AID 2283092). Conditions: primary human HUVEC with PBMC; actives raise or lower the signal. The method, boiled down:
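Measures CXCL9 protein by ELISA in a human vascular primary-cell co-culture (umbilical vein endothelium with PBMC) 24 h after chemical addition. Activity is scored up or down from the DMSO control.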

The nature of assay [3]: BSK_SAg_PBMCCytotoxicity: PBMC Cytotoxicity Assessment in the BioMAP Diversity Plus: SAg Assay (AID 2283093).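 Further: PBMC viability measured as Alamar Blue reduction fluorescence at 546/580 nm; fitted both ways against DMSO so a hit may be loss or gain of signal.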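 On AC50: PBMC superantigen activated with SEB plus TSST-1 one hour after compound addition.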 Conditions: primary human HUVEC with PBMC. The method, boiled down: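 Alamar Blue reduction (6 h, ex/em 546/580 nm) read after 90 h culture of PBMC pre-dosed 1 h then stimulated with SEB plus TSST-1, 20 ng/mL each. Gain or loss of signal fitted relative to DMSO.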

Read-out in assay [4]: Interleukin-8 (IL8), CXCL8 (gene 3576)
Put plainly: BSK_SAg_IL8: BioMAP Diversity Plus: SAg Assay for Interleukin-8 (IL8) Biomarker Activity (AID 2283094). Conditions: primary human HUVEC with PBMC; actives raise or lower the signal. The method, boiled down:
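Chemicals were dosed onto a human endothelial–PBMC co-culture, and IL-8 was quantified by ELISA after 24 h. Both increases and decreases were fitted relative to DMSO.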

The nature of assay [5]: BSK_SAg_Proliferation: Cell Proliferation Assessment in the BioMAP Diversity Plus: SAg Assay (AID 2283095).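 Further: relative cell number as total protein by SRB absorbance in sub-confluent culture.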 As to conditions: primary human HUVEC with PBMC. The method, boiled down: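 Absorbance of sulforhodamine B at 560 nm reports total protein in a human vascular endothelial/PBMC co-culture after 96 h chemical exposure. Gain or loss of signal is fitted in both directions against DMSO.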

Assay [6] is described as follows: BSK_SAg_SRB: Viability Assessment in the BioMAP Diversity Plus: SAg Assay (AID 2283096).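 Further: cells read one day after compound addition; hits may be either gain or loss of signal compared with DMSO.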 As to conditions: primary human HUVEC with PBMC. The method, boiled down: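 SRB absorbance at 560 nm served as the viability read-out. Cells (HUVEC plus peripheral blood mononuclear cells) were TCA-fixed and stained 24 h post-dosing; activity fitted in both directions against DMSO controls.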

For assay [7], the target named is human CYP19A1, CYP19A1 (gene 1588) (UniProt P11511). Description: NVS_ADME_hCYP19A1: NovaScreen (NVS) CYP450-related Enzyme Activity (ADME) Assay for human CYP19A1 (AID 2283098; active means hit-call score of the fitted dose curve at least 0.9, where 1 is the maximum;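 on AC50: potency for inhibitors seen as loss of fluorescent enzyme signal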). The method, boiled down: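 Primary testing was in duplicate at a single 10 uM concentration, with actives followed up in concentration-response series. Fluorescence read-out of recombinant enzyme activity at 0.5 h, cell-free. Acetonitrile was the negative-control baseline.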
Chain of human CYP19A1, CYP19A1 (gene 1588) (P11511 whole entry, looked up): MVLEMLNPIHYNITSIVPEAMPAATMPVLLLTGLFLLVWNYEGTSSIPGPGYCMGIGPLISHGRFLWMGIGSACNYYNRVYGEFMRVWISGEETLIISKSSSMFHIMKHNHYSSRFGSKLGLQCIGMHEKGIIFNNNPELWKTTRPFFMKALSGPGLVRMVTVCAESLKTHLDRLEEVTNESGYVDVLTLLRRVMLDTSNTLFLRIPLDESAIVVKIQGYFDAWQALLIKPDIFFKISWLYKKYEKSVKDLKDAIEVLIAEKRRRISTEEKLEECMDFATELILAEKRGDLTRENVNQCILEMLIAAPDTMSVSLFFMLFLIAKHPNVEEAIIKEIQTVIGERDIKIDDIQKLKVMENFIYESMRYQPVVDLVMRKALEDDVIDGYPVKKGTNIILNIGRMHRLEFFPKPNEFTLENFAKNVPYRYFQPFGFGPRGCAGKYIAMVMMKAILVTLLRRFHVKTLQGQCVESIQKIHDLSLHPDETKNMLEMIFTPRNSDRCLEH

Assay [8] addresses human CYP2A6, CYP2A6 (gene 1548) (UniProt P11509). Description: NVS_ADME_hCYP2A6: NovaScreen (NVS) CYP450-related Enzyme Activity (ADME) Assay for human CYP2A6 (AID 2283099; active means hit-call score of the fitted dose curve at least 0.9, where 1 is the maximum). The method, boiled down:
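Insect-cell-expressed human CYP2A6 enzyme activity measured by fluorescence intensity 0.5 hour post-dosing. Compounds screened at 10 uM in duplicate, then hits tested singly in concentration series (max 20 uM); acetonitrile baseline.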

Assay [9] concerns the target human CYP2B6, CYP2B6 (gene 1555) (UniProt P20813). Put plainly: NVS_ADME_hCYP2B6: NovaScreen (NVS) CYP450-related Enzyme Activity (ADME) Assay for human CYP2B6 (AID 2283101; active means hit-call score of the fitted dose curve at least 0.9, where 1 is the maximum). The method, boiled down:
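Recombinant protein, specific fluorescent substrate, read at 1 h post-dosing. Primary: single 10 uM, duplicate; follow-up: concentration series. Activity = signal loss vs acetonitrile baseline, with positive and negative controls on every plate.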

Assay [10] addresses human CYP2J2, CYP2J2 (gene 1573) (UniProt P51589). Put plainly: NVS_ADME_hCYP2J2: NovaScreen (NVS) CYP450-related Enzyme Activity (ADME) Assay for human CYP2J2 (AID 2283106; active means hit-call score of the fitted dose curve at least 0.9, where 1 is the maximum). The method, boiled down:
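Chemicals were first tested at 10 uM in duplicate, and hits meeting criteria such as 30% inhibition were run in singleton concentration series with a 20 uM top concentration. Enzyme activity of recombinant CYP2J2 was measured by fluorescence after 1 h, relative to acetonitrile.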

For assay [11], the target named is human CYP2C9, CYP2C9 (gene 1559) (UniProt P11712). Description: NVS_ADME_hCYP2C9: NovaScreen (NVS) CYP450-related Enzyme Activity (ADME) Assay for human CYP2C9 (AID 2283108; active means hit-call score of the fitted dose curve at least 0.9, where 1 is the maximum). The method, boiled down:
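Fluorescence readout of CYP2C9 activity (SF9-expressed human enzyme) at 0.75 h. The primary screen used 10 uM in duplicate, with concentration-response follow-up for actives; acetonitrile was the negative control.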

The target in assay [12] is Cytochrome P450 2C19 (Homo sapiens) (UniProt P33261). Put plainly: NVS_ADME_hCYP2C19: NovaScreen (NVS) CYP450-related Enzyme Activity (ADME) Assay for human CYP2C19 (AID 2283113; active means hit-call score of the fitted dose curve at least 0.9, where 1 is the maximum;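 further: potency for inhibition seen as loss of fluorescent signal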). The method, boiled down:
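Recombinant insect-cell-expressed enzyme, fluorescent substrate, 1 h after chemical addition, fluorescence intensity. Baseline = acetonitrile vehicle; activity scored as signal loss. Primary HTS single concentration 10 uM, duplicate; actives retested in concentration series.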

Assay [13] concerns the target rat CYP2A2, Cyp2a2 (gene 24895) (UniProt P15149). Put plainly: NVS_ADME_rCYP2A2: NovaScreen (NVS) CYP450-related Enzyme Activity (ADME) Assay for rat CYP2A2 (AID 2283116; active means hit-call score of the fitted dose curve at least 0.9, where 1 is the maximum). The method, boiled down: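 Compounds first tested in duplicate at 10 uM, then in singleton concentration series up to 20 uM when over threshold. Activity of the recombinant enzyme read by fluorescence at 0.2 h, normalised to acetonitrile vehicle.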

In assay [14] the test system is rat CYP2B1, gene 24300. Description: NVS_ADME_rCYP2B1: NovaScreen (NVS) CYP450-related Enzyme Activity (ADME) Assay for rat CYP2B1 (AID 2283117; active means hit-call score of the fitted dose curve at least 0.9, where 1 is the maximum). The method, boiled down:
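Cell-free fluorescence enzyme assay, recombinant rat CYP2B1, 0.75 h after dosing. Single-concentration duplicates at 10 uM preceded concentration series (max 20 uM) for actives; acetonitrile as negative-control baseline.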

Assay [15] concerns the target human CYP1A2, CYP1A2 (gene 1544) (UniProt P05177). Description: NVS_ADME_hCYP1A2: NovaScreen (NVS) CYP450-related Enzyme Activity (ADME) Assay for human CYP1A2 (AID 2283102; active means hit-call score of the fitted dose curve at least 0.9, where 1 is the maximum;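 on AC50: potency for inhibition since loss of fluorescence marks reduced CYP1A2 activity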). The method, boiled down: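 Fluorescence-intensity enzyme activity read-out, taken 0.5 h post-dosing, using insect-cell-derived recombinant CYP1A2 and specific fluorescent substrate. Acetonitrile served as negative control/baseline. Single-concentration duplicate screen at 10 uM, then concentration-response follow-up.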

Assay [16] concerns the target Cytochrome P450 3A4 (Homo sapiens) (UniProt P08684). Put plainly: NVS_ADME_hCYP3A4: NovaScreen (NVS) CYP450-related Enzyme Activity (ADME) Assay for human CYP3A4 (AID 2283110; active means hit-call score of the fitted dose curve at least 0.9, where 1 is the maximum). The method, boiled down: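 Compounds screened in duplicate at 10 uM, with follow-up concentration-response for actives, against insect-cell-expressed recombinant enzyme. Activity read by fluorescence 0.33 h after dosing; loss of signal versus acetonitrile control indicates inhibition.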

The target of assay [17] is human CYP2D6, CYP2D6 (gene 1565) (UniProt P10635). Put plainly: NVS_ADME_hCYP2D6: NovaScreen (NVS) CYP450-related Enzyme Activity (ADME) Assay for human CYP2D6 (AID 2283107; active means hit-call score of the fitted dose curve at least 0.9, where 1 is the maximum). The method, boiled down: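 Fluorescence intensity read 1 h post-dosing; insect-cell-expressed recombinant protein with fluorogenic substrate, no cells. Activity is scored as signal loss relative to acetonitrile baseline, first at a single 10 uM concentration in duplicate, then as concentration series for confirmed actives.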
Chain of human CYP2D6, CYP2D6 (gene 1565) (P10635 whole entry, looked up): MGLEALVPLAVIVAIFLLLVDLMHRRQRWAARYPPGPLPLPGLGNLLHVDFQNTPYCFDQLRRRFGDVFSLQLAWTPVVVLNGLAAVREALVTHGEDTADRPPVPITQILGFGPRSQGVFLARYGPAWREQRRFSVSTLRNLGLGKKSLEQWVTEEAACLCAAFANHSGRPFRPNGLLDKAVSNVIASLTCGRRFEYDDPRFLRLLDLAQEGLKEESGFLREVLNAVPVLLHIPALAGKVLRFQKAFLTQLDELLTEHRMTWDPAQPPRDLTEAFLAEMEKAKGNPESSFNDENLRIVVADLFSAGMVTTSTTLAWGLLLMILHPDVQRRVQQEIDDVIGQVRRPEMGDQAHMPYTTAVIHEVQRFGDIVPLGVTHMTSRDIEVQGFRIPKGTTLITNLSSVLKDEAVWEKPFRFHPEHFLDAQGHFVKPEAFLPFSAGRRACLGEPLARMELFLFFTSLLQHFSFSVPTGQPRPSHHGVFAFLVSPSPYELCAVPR

Assay [18] concerns the target human CYP4F12, CYP4F12 (gene 66002) (UniProt Q9HCS2). Description: NVS_ADME_hCYP4F12: NovaScreen (NVS) CYP450-related Enzyme Activity (ADME) Assay for human CYP4F12 (AID 2283111; active means hit-call score of the fitted dose curve at least 0.9, where 1 is the maximum). The method, boiled down:
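Recombinant enzyme with a fluorescent substrate, signal read at 0.5 h post-dose; activity loss analysed relative to acetonitrile. Compounds first run in duplicate at 10 uM, with follow-up concentration-response testing of actives.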

Assay [19] deals with human CYP2C8, CYP2C8 (gene 1558) (UniProt P10632). Description: NVS_ADME_hCYP2C8: NovaScreen (NVS) CYP450-related Enzyme Activity (ADME) Assay for human CYP2C8 (AID 2283104). The method, boiled down:
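Fluorescence readout of substrate turnover by recombinant CYP2C8 after 0.5 h, baseline acetonitrile. Single-concentration duplicate screen at 10 uM preceded singleton concentration series (max 20 uM) for compounds passing the inhibition threshold.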

Inconclusive results are not listed. Activity calls are given as the source filed them. How the source made its calls, unless noted: active means hit-call score of the fitted dose curve at least 0.9, where 1 is the maximum; inactive means score below 0.9.

Chain of human CYP1A2, CYP1A2 (gene 1544) (P05177 whole entry, looked up): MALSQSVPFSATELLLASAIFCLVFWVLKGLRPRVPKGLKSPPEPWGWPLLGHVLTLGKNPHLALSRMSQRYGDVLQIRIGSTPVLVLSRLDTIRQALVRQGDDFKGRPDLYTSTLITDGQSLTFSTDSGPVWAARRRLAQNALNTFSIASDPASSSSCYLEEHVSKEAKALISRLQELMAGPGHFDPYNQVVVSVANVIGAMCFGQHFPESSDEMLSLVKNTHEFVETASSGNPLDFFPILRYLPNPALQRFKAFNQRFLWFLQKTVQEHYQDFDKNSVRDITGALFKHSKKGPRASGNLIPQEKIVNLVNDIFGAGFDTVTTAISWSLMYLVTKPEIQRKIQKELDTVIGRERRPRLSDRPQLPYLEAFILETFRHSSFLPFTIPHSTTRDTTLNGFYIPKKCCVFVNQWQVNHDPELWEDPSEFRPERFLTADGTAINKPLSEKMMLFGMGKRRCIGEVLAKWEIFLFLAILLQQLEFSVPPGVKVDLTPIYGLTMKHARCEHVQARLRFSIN
Chain of E-selectin (Homo sapiens) (P16581 whole entry, looked up): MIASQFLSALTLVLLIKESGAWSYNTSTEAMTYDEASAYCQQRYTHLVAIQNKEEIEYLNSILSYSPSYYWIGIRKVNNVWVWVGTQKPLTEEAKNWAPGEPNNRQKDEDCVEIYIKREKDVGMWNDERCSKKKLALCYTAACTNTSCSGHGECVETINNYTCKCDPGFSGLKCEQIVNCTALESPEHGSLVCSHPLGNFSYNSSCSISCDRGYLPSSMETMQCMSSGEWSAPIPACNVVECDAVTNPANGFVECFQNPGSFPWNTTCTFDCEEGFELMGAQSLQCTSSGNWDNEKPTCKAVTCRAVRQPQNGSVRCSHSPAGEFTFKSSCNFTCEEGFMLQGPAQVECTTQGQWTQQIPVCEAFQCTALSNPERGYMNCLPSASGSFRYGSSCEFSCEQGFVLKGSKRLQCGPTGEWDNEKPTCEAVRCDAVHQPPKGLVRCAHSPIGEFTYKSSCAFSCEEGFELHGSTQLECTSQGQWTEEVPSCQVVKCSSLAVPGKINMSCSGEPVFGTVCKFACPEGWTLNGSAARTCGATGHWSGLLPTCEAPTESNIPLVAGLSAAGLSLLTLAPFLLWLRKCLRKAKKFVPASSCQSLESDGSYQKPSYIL
Chain of human CYP2B6, CYP2B6 (gene 1555) (P20813 whole entry, looked up): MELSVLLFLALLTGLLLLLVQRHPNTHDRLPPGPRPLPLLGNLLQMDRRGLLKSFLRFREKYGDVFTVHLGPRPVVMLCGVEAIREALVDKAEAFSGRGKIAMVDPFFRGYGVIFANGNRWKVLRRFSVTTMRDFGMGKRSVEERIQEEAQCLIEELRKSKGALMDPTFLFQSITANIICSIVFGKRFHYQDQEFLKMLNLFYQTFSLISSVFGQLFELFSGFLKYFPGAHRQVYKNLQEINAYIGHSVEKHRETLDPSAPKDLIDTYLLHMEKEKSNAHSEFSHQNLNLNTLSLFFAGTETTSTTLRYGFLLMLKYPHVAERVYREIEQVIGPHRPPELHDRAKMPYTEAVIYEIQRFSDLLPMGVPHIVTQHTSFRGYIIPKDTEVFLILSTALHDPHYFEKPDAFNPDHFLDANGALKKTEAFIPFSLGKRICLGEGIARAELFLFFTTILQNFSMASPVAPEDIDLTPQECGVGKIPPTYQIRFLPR
Chain of human CYP2C9, CYP2C9 (gene 1559) (P11712 whole entry, looked up): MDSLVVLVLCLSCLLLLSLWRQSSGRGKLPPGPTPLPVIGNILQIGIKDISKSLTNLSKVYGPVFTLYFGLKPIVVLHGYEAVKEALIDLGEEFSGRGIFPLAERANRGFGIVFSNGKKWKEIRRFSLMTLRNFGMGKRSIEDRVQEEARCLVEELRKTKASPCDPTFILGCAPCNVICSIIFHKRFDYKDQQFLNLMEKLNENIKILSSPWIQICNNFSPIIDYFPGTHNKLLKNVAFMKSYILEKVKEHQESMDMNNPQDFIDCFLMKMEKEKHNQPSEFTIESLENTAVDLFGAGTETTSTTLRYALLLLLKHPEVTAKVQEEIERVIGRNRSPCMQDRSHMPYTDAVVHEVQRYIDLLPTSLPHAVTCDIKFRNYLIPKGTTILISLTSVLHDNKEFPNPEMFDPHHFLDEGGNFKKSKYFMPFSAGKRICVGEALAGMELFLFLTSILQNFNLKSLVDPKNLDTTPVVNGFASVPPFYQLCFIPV
Chain of rat CYP2A2, Cyp2a2 (gene 24895) (P15149 whole entry, looked up): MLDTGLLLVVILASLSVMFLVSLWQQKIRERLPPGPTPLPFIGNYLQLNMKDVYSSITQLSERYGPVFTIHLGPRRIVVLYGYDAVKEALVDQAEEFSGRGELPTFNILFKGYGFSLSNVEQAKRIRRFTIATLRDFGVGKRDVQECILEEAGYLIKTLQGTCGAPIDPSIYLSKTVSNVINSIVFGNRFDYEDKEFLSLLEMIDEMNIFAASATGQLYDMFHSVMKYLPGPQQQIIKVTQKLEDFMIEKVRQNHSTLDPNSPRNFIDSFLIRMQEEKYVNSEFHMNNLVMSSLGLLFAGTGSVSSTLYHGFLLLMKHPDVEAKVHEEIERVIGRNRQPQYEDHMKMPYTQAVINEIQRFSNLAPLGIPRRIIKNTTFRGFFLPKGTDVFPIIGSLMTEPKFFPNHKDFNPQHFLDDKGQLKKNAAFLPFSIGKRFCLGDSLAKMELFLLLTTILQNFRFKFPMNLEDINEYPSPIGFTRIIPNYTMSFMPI
Chain of human CYP2J2, CYP2J2 (gene 1573) (P51589 whole entry, looked up): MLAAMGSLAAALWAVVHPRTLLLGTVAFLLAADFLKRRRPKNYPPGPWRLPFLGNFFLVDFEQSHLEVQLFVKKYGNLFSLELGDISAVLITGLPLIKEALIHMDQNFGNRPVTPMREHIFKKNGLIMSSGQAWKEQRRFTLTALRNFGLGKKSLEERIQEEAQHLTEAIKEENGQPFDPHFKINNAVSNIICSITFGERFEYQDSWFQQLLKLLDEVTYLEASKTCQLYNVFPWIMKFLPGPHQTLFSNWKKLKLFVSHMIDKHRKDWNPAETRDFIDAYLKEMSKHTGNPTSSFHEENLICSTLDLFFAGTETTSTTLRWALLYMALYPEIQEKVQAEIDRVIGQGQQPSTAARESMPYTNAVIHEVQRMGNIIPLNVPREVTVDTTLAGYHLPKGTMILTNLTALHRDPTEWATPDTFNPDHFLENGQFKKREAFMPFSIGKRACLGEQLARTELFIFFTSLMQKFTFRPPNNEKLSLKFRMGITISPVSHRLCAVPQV
Chain of human CYP2A6, CYP2A6 (gene 1548) (P11509 whole entry, looked up): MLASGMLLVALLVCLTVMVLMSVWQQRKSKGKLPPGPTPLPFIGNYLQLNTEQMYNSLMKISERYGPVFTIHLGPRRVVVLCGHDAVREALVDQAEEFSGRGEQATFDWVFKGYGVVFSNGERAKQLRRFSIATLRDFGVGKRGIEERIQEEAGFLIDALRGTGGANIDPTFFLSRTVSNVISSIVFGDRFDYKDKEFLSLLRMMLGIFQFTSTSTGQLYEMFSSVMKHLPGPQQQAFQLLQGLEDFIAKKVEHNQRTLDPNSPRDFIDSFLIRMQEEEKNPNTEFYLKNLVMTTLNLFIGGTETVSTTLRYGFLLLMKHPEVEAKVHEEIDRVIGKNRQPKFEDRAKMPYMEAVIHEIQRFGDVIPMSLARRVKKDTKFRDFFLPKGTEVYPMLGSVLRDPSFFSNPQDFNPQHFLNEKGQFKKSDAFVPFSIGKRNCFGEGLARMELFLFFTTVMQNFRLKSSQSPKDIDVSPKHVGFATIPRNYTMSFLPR

As to `COP(=O)(NC(C)=O)SC` (stereo not drawn), the outcome in assay [1], in assay [2], in assay [3], in assay [4], in [5] and in assay [6] was inactive. Besides, the call in assay [7] was inactive.

As for `C[Si](Cn1cncn1)(c1ccc(F)cc1)c1ccc(F)cc1`, the AC50 in assay [1] was 19.8 µM (active); in assay [4], 16.8 µM (active); in assay [5] it was 22.5 µM (active); in [7], 3.78 µM (active); in assay [8] it was 1.75 µM (active); in assay [9], 0.238 µM (active). For the same molecule, the AC50 in [11] is 1.04 µM (active); in assay [12], 0.0366 µM (active); in assay [13] it was 0.0595 µM (active); in assay [14], 0.0371 µM (active). Moreover, the outcome in assay [2], in [3], in [6] and in assay [10] was inactive.

Take `FC(F)C(F)(F)OCC(Cn1cncn1)c1ccc(Cl)cc1Cl` (stereo not drawn): the AC50 in assay [1] was 25.7 µM (active); in assay [5], 23 µM (active); in assay [6] it was 20 µM (active); in assay [7], 2.15 µM (active); in [9] it was 3.74 µM (active); in assay [15], 4.85 µM (active). Besides, the AC50 in assay [11] was 2.91 µM (active); in assay [16], 6.4 µM (active); in assay [12] it was 0.00646 µM (active); in [13] it was 0.074 µM (active); in [14], 0.452 µM (active). For the same molecule, the result in assay [2], in [3], in [4] and in [8] was inactive.

Take `O=c1ccc(=O)[nH][nH]1`: the outcome in assay [1], in assay [2], in assay [3], in assay [4], in [5] and in assay [6] was inactive.

For the molecule `CCC(CC)Nc1c([N+](=O)[O-])cc(C)c(C)c1[N+](=O)[O-]`, the AC50 in assay [1] is 22.7 µM (active); in [2] it was 29.5 µM (active); in assay [3], 29.2 µM (active); in assay [4], 28.3 µM (active); in assay [5], 28.9 µM (active); in [6], 12.3 µM (active). Also, in assay [12], the AC50 is 10 µM (active). Further, the outcome in assay [7] and in assay [15] was inactive.

In the case of `CC1(C(=O)Nc2ccc(O)c(Cl)c2Cl)CCCCC1`, the result in [1], in assay [2], in assay [3], in assay [4] and in assay [6] was inactive. Besides, the figures for the AC50 in [11] and in assay [12] were 2.58 µM (active) and 6.6 µM (active), respectively.

As for `CC(COc1ccc(Oc2ccccc2)cc1)Oc1ccccn1` (stereo not drawn), the outcome in [1], in assay [2], in assay [4] and in assay [15] was inactive. The AC50 in assay [3] is 12 µM (active); in assay [5] it was 26.7 µM (active); in assay [6], 7.1 µM (active); in assay [12] it was 13.7 µM (active).

For the molecule `CN(C)[C@@H]1C(=O)C(C(N)=O)=C(O)[C@@]2(O)C(=O)C3=C(O)c4c(O)cccc4[C@@](C)(O)[C@H]3[C@H](O)[C@@H]12`, the outcome in [1], in [2], in assay [3], in [4], in [5] and in assay [6] was inactive. Besides, the molecule was classed as inactive in [17]. Moreover, the AC50 in assay [18] is 0.0105 µM (active).

As to `CCOP(=S)(OCC)Oc1ccc2c(C)c(Cl)c(=O)oc2c1`, the AC50 in [1] is 5.21 µM (active); in [5] it was 5.08 µM (active); in [9], 0.433 µM (active); in assay [15], 1.17 µM (active); in assay [10], 0.0646 µM (active); in [11], 0.798 µM (active). Besides, the AC50 was 0.428 µM (active) in [12] and 0.914 µM (active) in assay [14]. Moreover, the outcome in assay [2], in [3], in assay [4], in [6], in [19] and in [13] was inactive.
